Kd data for 28 compounds are collected here from paper PMC5540273 (PLoS ONE, 2017).

The subject of one test is T1, JNK3.
T1 construct: gene MAPK10

For test [1], the system named is JAK2(JH1domain-catalytic).
Another test deals with T2, JNK1.
T2 construct: gene MAPK8

A further test deals with T3, JNK2.
T3 construct: gene MAPK9

The subject of test [2] is JAK3(JH1domain-catalytic).
Test [3] relates to JAK1(JH2domain-pseudokinase).
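Also: kd values determined as follow-up on hits from a single-replicate KINOMEscan panel screen.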

Broadly, the Kd is a measure of binding affinity in units of concentration. `CCc1nc(-c2cccc(C)c2)c(-c2ccncc2)s1` returned a Kd with JNK3 of 0.081 µM. Regarding `COc1cc(Nc2nccc(N3CCC(NC(=O)C4COc5ccccc5O4)C3)n2)cc(OC)c1OC` (centres unmarked) [GSK1379761], the equilibrium dissociation constant (Kd) in test [1] came to 0.047 µM. In turn, `CC(C)(C)c1ccc(C(=O)Nc2cn3cc(-c4ccccc4)ccc3n2)cc1` came in with a dissociation constant Kd in the test on KIT of more than 10 µM. Take `CCC(=O)c1c(-c2ccccc2)c2cc(Cl)ccc2c(=O)n1Cc1cc(S(C)(=O)=O)n(CCC(C)(C)O)n1`: the equilibrium dissociation constant (Kd) with JNK1 turned out to be 0.019 µM; in the test on JNK2, 0.015 µM; in the test on JNK3 it was 0.0046 µM. The matching figures for `CCC(=O)c1c(-c2ccccc2)c2cc(Cl)ccc2c(=O)n1Cc1ccc(C(=O)O)cc1`: 0.066 µM, 0.077 µM and 0.012 µM. Turning to `COC(=O)c1c(-c2ccccc2)c2cc(Br)ccc2c(=O)n1Cc1ccc(NC(=O)CCC(=O)O)cc1`, the equilibrium dissociation constant (Kd) in the test on JNK1 was found to be 0.058 µM; in the test on JNK2 it was 0.066 µM; in the test on JNK3, 0.013 µM. On to `Nc1n[nH]c2ncc(-c3ccccc3)cc12` [SB-517081], for which, in the test with KIT, the affinity, expressed as Kd, was 0.092 µM. That is a double-digit nanomolar value. For the compound `COc1cccc(C2=C(Nc3cccc(C(=O)O)c3)C(=O)NC2=O)c1` [SB-390770], binding in test [2] was characterised by a dissociation constant (Kd) of 0.48 µM.

Compound `COc1cc2nccc(Nc3ccc(OCc4ccc(NC(C)=O)cc4)cc3)c2cc1OC.Cl` [GW440135] showed an equilibrium dissociation constant (Kd) in the test with KIT of 0.0074 µM.

Compound `Cl.NS(=O)(=O)c1cccc(Nc2cc(-c3ccc(F)cc3)n[nH]2)c1` [GW824645] had a Kd in the test with KIT of 0.016 µM. `CCCNC(=O)Nc1ccc(Oc2ncnc3ccn(C)c23)cc1` displayed a Kd in the test on KIT of 0.067 µM. With `COc1cc(Nc2ccnc3ccc(C(F)(F)F)cc23)cc(OC)c1OC` [GW577382], in test [2], the dissociation constant (Kd) was more than 10 µM. With `Cc1cc(Nc2nc(-c3cccc(C)n3)nc3ccccc23)ccn1` [GW872411], in test [3], the Kd is 0.41 µM.

In the case of `O=c1cc(N2CCOCC2)nc2n(Cc3ccc(F)c(Cl)c3)ccn12` [GSK2297099], the dissociation constant (Kd) in test [1] was more than 10 µM. As to `COc1ccc(-n2cnc3c(N)ncnc32)cc1` [SKF-97236], the dissociation constant (Kd) in the test on KIT was 0.2 µM. In other words, the sub-micromolar range. For the compound `Fc1cccc(CSc2nnc(-c3ccc4c(c3)CCO4)o2)c1`, the Kd with IRAK4 was more than 10 µM. Take `COC(=O)c1c(-c2ccccc2)c2cc(Br)ccc2c(=O)n1Cc1ccc(S(C)(=O)=O)cc1`: the Kd was determined as 0.48 µM in the test with JNK1, 0.35 µM in the test on JNK2 and 0.073 µM in the test with JNK3. For the compound `Nc1nc(-c2ccccc2F)c(-c2ccnc3ccccc23)s1` [GW560459], the dissociation constant (Kd) is more than 10 µM with INSR, 1.2 µM with JNK2 and 0.61 µM with JNK3. For `Cc1nc(N(C)[C@H]2CN(C(=O)CC#N)CC[C@H]2C)c2cc[nH]c2n1`, in [2], binding was put at a Kd of 0.14 µM. This lies in the sub-micromolar range. For the compound `CCC(=O)c1c(-c2ccccc2)c2cc(Cl)ccc2c(=O)n1Cc1cc(S(C)(=O)=O)n(CC(N)=O)n1`, the Kd in the test on JNK1 turned out to be 0.16 µM; with JNK2 it was 0.12 µM; with JNK3, 0.06 µM. For `CN(C)c1cc(-c2ccc3c(N)n[nH]c3c2)nc(N)n1` [GSK2219329], the equilibrium dissociation constant (Kd) with KIT-autoinhibited was more than 10 µM.

The compound `O=C(NCCNc1ccnc(Nc2ccc(F)cc2)n1)Nc1ccc2c(c1)OCO2` [GSK1379882] yielded a dissociation constant Kd in test [1] of 2 µM. This counts as single-digit micromolar. `COc1cc(Nc2nccc(N3CCC(NC(=O)C(C)c4ccc(Cl)cc4)C3)n2)cc(OC)c1OC` (centres unmarked) [GSK1379757] registered a dissociation constant (Kd) in test [1] of 0.14 µM. Against the preceding compound, the Kd is about 14-fold lower. In test [3], `Nc1nc(N)c2nc(-c3ccccc3)[nH]c2n1` [SKF-12778] yielded a dissociation constant (Kd) of 0.15 µM. That is a sub-micromolar value. The compound `COc1ccc(Nc2nccc(N3CCC(NS(=O)(=O)c4ccc(NC(C)=O)cc4)C3)n2)cc1` (centres unmarked) [GSK1379729] had a dissociation constant (Kd) in test [1] of 0.038 µM. For `CCn1c(-c2ccoc2)nc2cnccc21` [SB-733887], in the test on INSR, the Kd was more than 10 µM. For the compound `CCC(=O)c1c(-c2ccccc2)c2cc(Cl)ccc2c(=O)n1Cc1cc(S(C)(=O)=O)n(CC(F)F)n1`, the Kd with JNK1 is 0.037 µM; with JNK2, 0.033 µM; with JNK3, 0.0092 µM. `CCC(=O)c1c(-c2ccccc2)c2cc(Cl)ccc2c(=O)n1Cc1cc(C(=O)NC2CC2)n(C)n1`: the values for the Kd with JNK1, with JNK2 and with JNK3 were 0.02 µM, 0.01 µM and 0.0038 µM, respectively.
